Measured values published in PubChem BioAssay (EPA / NIEHS).
Records with an inconclusive call do not appear. Calls of active or inactive are those of the source. How the source made its calls, unless noted: active means hit-call score of the fitted dose curve at least 0.9, where 1 is the maximum; inactive means score below 0.9.

Key:
[1] = CCTE_Harrill_HTTr_Viability_MCF7: CCTE's 6-hour Cell Viability Assessment for the High-Throughput Transcriptomics (HTTr) Platform, in MCF-7 cells cultured in DMEM + 10% fetal bovine serum, Harrill Lab (AID 2284010)
How it was run: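 Membrane integrity was scored by high-content imaging of propidium iodide dye exclusion after a 6 h exposure across an eight-point dilution series. Data were fitted bidirectionally relative to DMSO as negative control and baseline.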

[2] = CCTE_Harrill_HTTr_Apoptosis_MCF7: CCTE's 6-hour Apoptosis Assessment for the High-Throughput Transcriptomics (HTTr) Platform, in MCF-7 cells cultured in DMEM + 10% fetal bovine serum, Harrill Lab (AID 2284011)
How it was run: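 Apoptosis in MCF-7 cells grown in DMEM with 10% fetal bovine serum was scored after a six hour exposure by high content imaging of caspase-3/7 activation (CellEvent Caspase 3/7 Green), with DMSO serving as negative control and baseline.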

[3] = CCTE_Simmons_MITO_inhib_resp_rate: CCTE's HepG2 Seahorse XF Respirometric Screening Assay at Inhibited Respiratory State [full ETC block], Simmons Lab (AID 2284006); conditions: actives raise or lower the signal
How it was run: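 HepG2 cells on Seahorse XF96; oxygen consumption measured after test compound, then FCCP, then rotenone/antimycin A injections over 72 min. Test chemicals at 7 concentrations, 125 nM–100 uM final. OCR fitted bidirectionally versus DMSO.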

[4] = CCTE_Simmons_MITO_viability: CellTiter-Glo Viability Assessment for CCTE's HepG2 Seahorse XF Respirometric Screening Assay [post-hoc], Simmons Lab (AID 2284007; active means hit-call score of the fitted dose curve at least 0.9, where 1 is the maximum;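 on AC50: cells exposed to chemical for 90 min before the ATP read; actives lower ATP signal relative to DMSO baseline meaning reduced viability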)
How it was run: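 HepG2 cells from the Seahorse XF respirometry run were exposed 90 min to a 7-point series, 125 nM–100 uM final, DMSO vehicle; ATP content then read by luciferase luminescence. Three biological replicates, technical singles; loss of signal fitted versus DMSO.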

[5] = CCTE_Shafer_MEA_acute_spike_number: CCTE's Neural Acute Assay for Total Number of Spikes, Shafer Lab (AID 2284008);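 on AC50: curve fitted for decrease in spike count so AC50 reflects inhibitors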
How it was run: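 Using an adaptive detector set to 8x rms noise, spikes were counted in 40-min windows before and after compound addition (0.03-40 uM) to rat cortical networks at 37 C; the well-level change from baseline was analysed relative to DMSO.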

[6] = CCTE_Shafer_MEA_acute_firing_rate_mean: CCTE's Neural Acute Assay for Mean Firing Rate, Shafer Lab (AID 2284009);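 further: analyzed for loss of signal so actives lower firing rate relative to DMSO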
How it was run: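 Read-out: well-mean spike rate (spikes/recording length/electrodes), % change from 40 min pre-dose baseline to 40 min with compound. Rat cortical cultures, DIV 13 or 15, 37 C; 0.03-40 uM; DMSO as negative control.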

[7] = CCTE_Harrill_HTTr_CellCount_MCF7: CCTE's Cell Proliferation Assessment for the High-Throughput Transcriptomics (HTTr) Platform, Harrill Lab (AID 2284012; active means hit-call score of the fitted dose curve at least 0.9, where 1 is the maximum;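 further: cells exposed to compound for six hours; intended direction is loss of nuclei count meaning fewer cells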)
How it was run: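 MCF-7 cells were exposed for 6 h to an eight-point dilution series; Hoechst-labeled nuclei were counted by high content imaging. Curves were fitted bidirectionally against DMSO as negative control and baseline, with signal loss indicating reduced cell count.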

[8] = CCTE_Shafer_MEA_acute_burst_number: CCTE's Neural Acute Assay for Single-Electrode Bursts, Shafer Lab (AID 2284013)
How it was run: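 Rat cortical cultures, DIV 13/15; 40 min baseline, then 40 min with compound 0.03-40 uM, 37 C. Spikes: 300-5000 Hz band-pass, threshold 8x rms noise. Readout = % change in single-electrode bursts vs baseline, loss-of-signal fit.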

[9] = CCTE_Shafer_MEA_acute_burst_duration_mean: CCTE's Neural Acute Assay for Mean Burst Duration, Shafer Lab (AID 2284014);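 further: hits are decreases in mean burst duration relative to DMSO controls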
How it was run: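 Primary rat cortical neurons on 16-electrode MEA wells, treated on DIV 13 or 15 with compound (0.03-40 uM; ≥3 wells each). 40-min baseline and 40-min exposure recordings at 37 C; percent change in mean burst duration per well versus DMSO.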

[10] = CCTE_Shafer_MEA_acute_per_burst_spike_number_mean: CCTE's Neural Acute Assay for Average Number of Spikes Per Burst, Shafer Lab (AID 2284015);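 further: hits are decreases in mean spikes per burst versus baseline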
How it was run: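 Percent change in mean spikes per single-electrode burst is compared between a 40 min baseline and a 40 min recording with compound (0.03-40 uM). Cultures were rat cortical neurons on MEA plates at DIV 13 or 15, recorded at 37 C, with DMSO as the negative control.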

[11] = CCTE_Shafer_MEA_acute_interburst_interval_mean: CCTE's Neural Acute Assay for Mean Interburst Interval, Shafer Lab (AID 2284016);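 further: percent change of mean interburst interval versus each well's own pre-dose baseline; curves fitted for decrease in interburst interval relative to DMSO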
How it was run: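 Percent change in mean single-electrode interburst interval was calculated per well from 40 min recordings before and after compound (0.03-40 uM). Recordings were made at 37 C on rat cortical cultures at DIV 13 or 15, with spikes detected at 8x rms threshold.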

[12] = CCTE_Shafer_MEA_acute_burst_percentage_mean: CCTE's Neural Acute Assay for Percentage of Spikes in a Burst, Shafer Lab (AID 2284017);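 further: curve fitted for loss of signal so potency reflects decreased burst percentage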
How it was run: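 Well-level mean burst percentage from a 40-min recording after compound (0.03-40 uM) expressed as percent change from a 40-min baseline at 37C. Cultures: primary rat cortical neurons on MEA, dosed on DIV 13 or 15; fitted downward relative to DMSO.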

[13] = CCTE_Shafer_MEA_acute_burst_percentage_std: CCTE's Neural Acute Assay for Standard Deviation of Burst Percentage, Shafer Lab (AID 2284018);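 further: fitted in the negative direction so actives lower burst percentage SD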
How it was run: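 Primary rat cortical neurons on 16-electrode MEA wells were recorded 40 min at baseline (DIV 13 or 15), then 40 min after compound (0.03-40 uM), at 37 C. Well value is SD across electrodes of spikes-in-bursts/total spikes; endpoint is percent change, DMSO-referenced.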

[14] = CCTE_Shafer_MEA_acute_per_network_burst_spike_number_mean: CCTE's Neural Acute Assay for Average Number of Spikes in a Network Burst, Shafer Lab (AID 2284019)
How it was run: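 Primary rat cortical neurons on 16-electrode MEA wells, DIV 13 or 15, 37 C; 40-min baseline then 40-min recording with compound (0.03-40 uM). Spikes per network burst (total spikes/number of bursts) expressed as percent change from baseline, DMSO reference.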

[15] = CCTE_Shafer_MEA_acute_per_network_burst_spike_number_std: CCTE's Neural Acute Assay for Standard Deviation of Number of Spikes in a Network Burst, Shafer Lab (AID 2284020);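 further: fitted for decrease in spike-number SD versus DMSO so actives lower it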
How it was run: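 Primary rat cortical neurons on 48-well MEAs (16 electrodes/well) recorded at DIV 13 or 15: 40-min baseline, then 40 min with compound (0.03-40 uM), 37 C. Value is percent change in SD of spikes per network burst, relative to DMSO.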

[16] = CCTE_Shafer_MEA_acute_network_burst_percentage: CCTE's Neural Acute Assay for Percentage of Network Bursts, Shafer Lab (AID 2284022);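 further: curves fitted for loss so actives lower network burst percentage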
How it was run: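 On DIV 13 or 15, at least three wells of rat cortical neurons per compound are dosed at 0.03-40 uM. Spontaneous firing is detected at 8x rms noise for 40 min before and after dosing at 37 C. The percent change in network-burst spike share is reported.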

[17] = CCTE_Shafer_MEA_acute_cross_correlation_area: CCTE's Neural Acute Assay for Area of Cross Correlation, Shafer Lab (AID 2284024);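 further: area under pooled inter-electrode spike cross-correlation near zero lag as percent change from own baseline; curves fitted for loss of cross-correlation area so actives lower synchrony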
How it was run: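 Extracellular recordings from cultured rat cortical neurons measure network synchrony as cross-correlation area; each well's post-compound value (0.03-40 uM, 40 min) is compared with its own 40 min baseline to give percent change.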

[18] = CCTE_Shafer_MEA_acute_cross_correlation_HWHM: CCTE's Neural Acute Assay for Cross Correlation at Half Width at Half Maximum, Shafer Lab (AID 2284026);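 further: percent change per well from pre-dose baseline in spike cross-correlogram half width; hits are a decrease in cross-correlogram half width relative to DMSO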
How it was run: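 Percent change in cross-correlogram half width at half maximum, narrower meaning more synchrony, was derived per well from paired 40-min recordings before and during exposure to 0.03-40 uM compound in rat cortical cultures at 37 C.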

Measured: AC50

NC(=O)O
inactive: [1] | [2]

CCCCCCCCc1ccc(O)cc1
active: [5] 3 µM | [6] 3.15 µM | [8] 2.53 µM | [11] 5 µM | [12] 12.7 µM | [13] 20 µM | [16] 3.39 µM | [18] 9.18 µM
inactive: all other assays above

CC(C)(c1ccccc1)c1ccc(O)c(C(C)(C)c2ccccc2)c1
active: [5] 8.24 µM | [6] 8.32 µM | [11] 4.19 µM | [12] 7.18 µM | [13] 20 µM | [16] 28.6 µM | [18] 9.24 µM
not listed: [4] | [7]
inactive: all other assays above

CCOP(=S)(OCC)Oc1nc(Cl)c(Cl)cc1Cl
inactive: [3] | [1] | [2] | [7]
active: [4] 23.4 µM

O=C1C2(Cl)C3(Cl)C4(Cl)C(Cl)(Cl)C5(Cl)C3(Cl)C1(Cl)C5(Cl)C24Cl (stereo unspecified)
inactive: [3] | [1] | [2] | [7] | [11] | [14] | [16] | [17]
active: [4] 71.6 µM | [5] 1.84 µM | [6] 1.84 µM | [8] 3.27 µM | [9] 9.11 µM | [10] 9.36 µM | [12] 9.9 µM | [13] 32.5 µM | [15] 9.39 µM | [18] 7.01 µM

COc1cc(-c2ccc(N)c(OC)c2)ccc1N
inactive: [3] | [1] | [2] | [7]

Cl/C=C/Cl
inactive: [1] | [2]

CCOP(=S)(OCC)SCSP(=S)(OCC)OCC
active: [12] 20 µM | [15] 20 µM | [16] 27 µM | [18] 32.7 µM
not listed: [3] | [4] | [7]
inactive: all other assays above

C=C(C)C(=O)[O][Sn]([CH2]CCC)([CH2]CCC)[CH2]CCC
active: [4] 10.9 µM | [5] 0.0312 µM | [6] 0.0311 µM | [1] 22.3 µM | [2] 11 µM | [7] 11 µM | [8] 0.0118 µM | [9] 3.11 µM | [12] 0.0833 µM | [13] 20 µM | [15] 0.0933 µM | [16] 0.205 µM | [17] 0.0108 µM
inactive: [3] | [10] | [11] | [14] | [18]

CC(C)(C)c1cc(O)ccc1O
active: [12] 20 µM | [15] 20 µM | [18] 29.3 µM
not listed: [1] | [2] | [3] | [4] | [7]
inactive: all other assays above
